Source: PubChem BioAssay (Tox21)
Results filed as inconclusive are left out. Where a call stands in place of a potency, no number is given. Calls of active or inactive are those of the source. Calls follow the shape of the dose curve; as a rule, active = well fitted cell-killing curve with a large enough effect in the repeat runs; inconclusive = weak or mixed curves, or effect the other way; inactive = flat fitted curve, though single readings scatter.

Assay: qHTS assay to identify small molecule that activate the aryl hydrocarbon receptor (AhR) signaling pathway - cell viability counter screen (AID 743086);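 also: HepG2 liver cells carrying the AhR DRE luciferase reporter; nearly all actives have a fitted effect of over 45% in size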
Settings: HepG2-AhR-luc viability, CellTiter-Fluor, 24 h; series mostly up to 70.3 µM
Description: U.S. Tox21 Program National Center for Advancing Translational Sciences [NCATS] NIH Chemical Genomics Center [NCGC] U.S. Environmental Protection Agency [EPA] National Institutes of Environmental Health Sciences [NIEHS] National Toxicology Program [NTP] U.S. Food and Drug Administration [FDA] Tox21 Assay overview: The Aryl hydrocarbon Receptor (AhR), a member of the family of basic helix-loop-helix transcription factors, is crucial to adaptive responses to environmental changes. AhR mediates cellular responses to environmental pollutants such as aromatic hydrocarbons through induction of phase I and II enzymes but also interacts with other nuclear receptor signaling pathways A cell based HepG2-AhR-luc assay (HG2L7.5c1 cell line, developed by Dr. Michael S. Denison, University of California at Davis) was used to assess the activation of AhR. HepG2 (human hepatocellular carcinoma) cells were stably transfected with an Ah receptor-responsive firefly luciferase reporter gene plasmid containing 20 dioxin responsive elements and luciferase reporter gene. Increased luciferase activity can be used to identify the compounds that induce AhR activation. The cytotoxicity of the compounds screened against the HepG2-AhR-luc cell line was tested in parallel by measuring the cell viability using CellTiter-Fluor assay in the same wells.
Tox21 Assay Protocol Summary: 4000 cells in 5 uL/well were dispensed into white wall/solid bottom 1536-well plates using a Multidrop Combi (Thermo Fisher Scientific Inc., Waltham, MA) dispenser. After the assay plates were incubated at 37C for 5 h, 23 nL of compound or DMSO vehicle was transferred to the assay plates by a pintool station (Kalypsys, San Diego, CA). The plates were incubated at 37C for 24 hr. For cell viability measurement, 1 ul/well of CellTiter-Fluor reagent (Promega, Madison, WI) was added into the assay plates using a Flying Reagent Dispenser (FRD) (Aurora Discovery, CA),and then the assay plates were incubated at 37C for 30 min. The fluorescence intensity in the plates was measured using a ViewLux plate reader (PerkinElmer, Shelton, CT), followed by the addition of 4 uL of ONE-Glo Luciferase Assay reagent (Promega) using an FRD (Aurora Discovery). After the assay plates were incubated at room temperature for 30 min, luminescence intensity was measured using a ViewLux plate reader (Perkin Elmer).
In the case of `OCc1ccccn1`, the Potency is reported as “inactive”. With `CCN1CCCC(OC(=O)C(c2ccccc2)c2ccccc2)C1` (stereo not given) the Potency was “inactive”. In the case of `CCN1CCN(c2cc3c(cc2F)c(=O)c(C(=O)O)cn3C2CC2)CC1`, the Potency is reported as “inactive”. For `NCCN1CCNC1=O`, the Potency was “inactive”. For `O=C(O)c1ccccc1S`, the Potency was “inactive”. With `CO` the Potency was “inactive”. With `CCC(C(=O)NC(N)=O)c1ccccc1` (stereo not given) the Potency was “inactive”. With `CC/C=C\CCCCO` the Potency was “inactive”. For `C1CCCCCCCCCCC1`, the Potency was “inactive”. In the case of `C=C(C)C1CC=C(C)C(O)C1` (stereo not given), the Potency is reported as “inactive”. With `CC(C)COC(=O)C(C)C` the Potency was “inactive”. For `OCCCCCCO`, the Potency was “inactive”. For `CC(C)(C)OC(=O)N1C[C@@H](F)C[C@H]1C(=O)O`, the Potency was “inactive”. In the case of `CCN(CC)S(=O)(=O)c1ccc(C(=O)O)cc1`, the Potency is reported as “inactive”. With `CCCC(=O)O[C@]1(C(=O)CCl)[C@@H](C)C[C@H]2[C@@H]3CCC4=CC(=O)C=C[C@]4(C)[C@@]3(F)C(=O)C[C@@]21C` the Potency was “inactive”. In the case of `NC(=O)c1c(Cl)cccc1Cl`, the Potency is reported as “inactive”. For `[O-][N+](=Nc1ccccc1)c1ccccc1`, the Potency was “inactive”. For `COc1ccc(NC(C)=O)cc1`, the Potency was “inactive”. With `NC1CCN(c2cccc(Cl)n2)CC1` the Potency was “inactive”. In the case of `CCCC(C)CO` (stereo not given), the Potency is reported as “inactive”. In the case of `CC(C)c1ccc2oc3nc(N)c(C(=O)O)cc3c(=O)c2c1`, the Potency is reported as “inactive”. In the case of `c1ccc2cnncc2c1`, the Potency is reported as “inactive”. With `COc1cccc(OC)c1` the Potency was “inactive”. For `C=CCSCC1Nc2cc(Cl)c(S(N)(=O)=O)cc2S(=O)(=O)N1` (stereo not given), the Potency was “inactive”. With `CC1=CC(=O)CCC1` the Potency was “inactive”. In the case of `C=C(C)[C@@H]1CCC2=CC(=O)C[C@@H](C)[C@]2(C)C1`, the Potency is reported as “inactive”. With `CC(=O)CCc1ccc(O)cc1` the Potency was “inactive”. In the case of `CCN(CC)C(=O)c1ccc(O)c(OC)c1`, the Potency is reported as “inactive”. For `CCO[Si](CCCN=C=O)(OCC)OCC`, the Potency was “inactive”. For `COc1nc(C)nc(N)n1`, the Potency was “inactive”. With `NC(=O)CCCCC1CCSS1` (stereo not given) the Potency was “inactive”. For `CC1CCN(CCCC(=O)c2ccc(F)cc2)CC1`, the Potency was “inactive”. In the case of `CCc1cc(S(=O)(=O)O)c2cc(C(C)C)cccc1-2`, the Potency is reported as “inactive”. With `CCN1CCCC1CNC(=O)c1cc(S(N)(=O)=O)ccc1OC` (stereo not given) the Potency was “inactive”. In the case of `N#CC1(O)CCCCC1`, the Potency is reported as “inactive”. In the case of `CO[Si](OC)(OC)OC`, the Potency is reported as “inactive”. In the case of `Nc1nc2c(ncn2CCC(CO)CO)c(=O)[nH]1`, the Potency is reported as “inactive”. With `COc1ccc(COC=O)cc1` the Potency was “inactive”. For `CCC(C)(C)C1CCC(OC)CC1` (stereo not given), the Potency was “inactive”. For `CC(=O)c1ccc(C)cc1`, the Potency was “inactive”.
